Assay results published in PubChem BioAssay AID2289 (National Center for Advancing Translational Sciences (NCATS), 2010).
In all, about 340,000 compounds went through this assay and about 3,300 (0.97%) were called active. Another 9% or so got no clear call; they are omitted. Calls follow the shape of the dose curve; as a rule, active = well fitted inhibition curve with a large enough effect; inconclusive = small, poorly fitted or top-dose-only effect, or effect the other way; inactive = flat fitted curve, though single readings scatter. This is one part of the list.

test: qHTS Assay for Modulators of miRNAs and/or Inhibitors of miR-21; details: HeLa miR-21-FLuc reporter, luciferase luminescence, 48 h; actives lower the signal; also: nearly all actives have a fitted effect of over 55% in size
Summary of the method: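 Luminescence from a firefly luciferase reporter carrying a miR-21 binding site downstream, stably expressed under a CMV promoter in HeLa cells that make miR-21 endogenously, reports miRNA modulation after 48 h compound exposure up to approximately 40uM final.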
Potency is read from the fitted curve at half-maximal effect.

Potency, active:
Cc1ccc(OCCn2c(=O)n(C)c3ccccc32)cc1 7.36 µM, COc1cccc(C(=O)Nc2ccc(C(F)(F)F)n(C)c2=O)c1 1.47 µM, CC1CCc2sc3nc(N4CCN(CCO)CC4)n4ncnc4c3c2C1 (stereo not drawn) 13.1 µM, O=C(Cc1ccccc1[N+](=O)[O-])NCc1ccc2c(c1)OCO2 10.4 µM, COc1ccc(Cn2c(SCC#N)nc3ccc(N4CCOCC4)cc3c2=O)cc1 6.56 µM, CCc1cccc(C)c1NC(=O)Cn1nc(C)n2cccc2c1=O 4.65 µM, CC(=O)/C=C(\C)N=Nc1c(O)[nH]c2ccccc12 18.5 µM, CCn1c(O)c(/C=C2\C=Nc3ccccc32)sc1=Nc1ccccc1 7.36 µM, Cc1ccc(Nc2nc(N)nc(CSC(=S)N3CCOCC3)n2)c(C)c1 10.4 µM, CCc1ccc(NC(=O)c2ccccc2Br)cc1 2.07 µM, Cc1ncc(CO)c(/C=N/N=C/c2ccccc2O)c1O 13.1 µM, COc1ccccc1OCC(=O)Nc1ccc2c(c1)OCCO2 8.26 µM, COc1ccc(/C(C)=N/Nc2cccc(C(=O)O)c2)cc1OC 10.4 µM, O=C(N=C1c2ccccc2CN1c1cccc(Cl)c1)c1cccnc1 4.65 µM, Nc1c(-c2nc(-c3cccs3)no2)nnn1-c1cccc(F)c1 0.208 µM, CCN(CC)S(=O)(=O)c1ccc2oc(Nc3ccccc3)nc2c1 9.27 µM, c1ccc2c(c1)oc1c(N3CCOCC3)ncnc12 16.5 µM, CC(Cc1ccccc1)NC(=O)c1cc2ccccc2o1 (stereo not drawn) 6.56 µM, CNC(=O)c1sc2nc(-c3ccc(OC)cc3)cn2c1C 0.736 µM, O=c1[nH]c2ccccc2nc1/C=C/c1ccccc1 2.33 µM, CCC(=O)Nc1ccc(-c2csc(C)n2)cc1 7.36 µM, CC(CNC(=O)c1ccc2c(c1)nc1n2CCOC1)c1ccccc1 (stereo not drawn) 13.1 µM, COc1ccc(-c2cc3ccc(O)cc3oc2=O)cc1OC 18.5 µM, CSc1ccccc1C(=O)Nc1ccc2c(c1)CCC2 7.36 µM, O=c1c2ccccc2nnn1COc1cccc(Cl)c1 13.1 µM, CC(=O)Nc1ccc(C(=O)NCCc2ccccc2)cc1 7.36 µM, CC1CCN(C(=O)Cn2nnc(-c3cccs3)n2)CC1 7.36 µM, Cc1ccc(O)c(NC(=S)NC(=O)CC(C)C)c1 5.85 µM, COc1cccc(C(=O)/C=C/Nc2ccc(S(=O)(=O)Nc3ncccn3)cc2)c1 11.7 µM, O=C1NC(c2ccccc2Cl)=N/C1=C/c1ccco1 10.4 µM, Cc1nnc(NC(=O)c2cc3ccccc3o2)s1 8.26 µM, CCOC(=O)c1c(C)[nH]c(C(=O)OCCOc2ccccc2C)c1C 1.85 µM, CC(=O)c1ccc(NC(=O)c2ccc(C)c(Br)c2)cc1 0.826 µM, Cc1cccc2c1-c1sc(C(=O)Nc3ccccc3C(N)=O)cc1CO2 0.165 µM, CN1N=C(C(=O)N2CCc3c([nH]c4ccccc34)C2c2ccccc2Cl)CCC1=O (stereo not drawn) 10.4 µM, C=CCOc1cccc(/C=C/c2nc3ccccc3c(=O)[nH]2)c1 0.826 µM, COc1ccc(-c2nnc(SCC(=O)c3cccs3)o2)c(OC)c1 6.56 µM, Cc1cccc(-n2ncc3c(N4CCC5(CC4)OCCO5)ncnc32)c1 1.85 µM, Cc1ccc(N/C=C/C(=O)c2ccc(C)cc2)cc1 2.33 µM, O=C(O)c1ccc(N/N=C/C2=Cc3ccccc3OC2)cc1 1.17 µM, O=C(CCc1ccccc1)Nc1cc2c(cc1Cl)OCCO2 2.61 µM, C=CCn1c(SCC(=O)NCC)nnc1-c1cc2c(s1)CCC(CC)C2 (stereo not drawn) 7.36 µM, CCn1c(=NC(=O)c2ccc3c(c2)OCCO3)sc2c(C)ccc(OC)c21 1.31 µM, Nc1nc(N2CCN(c3ccccn3)CC2)nc2ccccc12 6.56 µM, Cc1cc2ncn(C(=O)N3CCC(C)CC3)c2cc1C 10.4 µM, O=C1c2ccccc2C(=O)c2c1cccc2N1CCOCC1 11.7 µM, COc1cc(C)ccc1OCCOc1ccccc1Cl 14.7 µM, Cc1c(/C(O)=C2/C(=O)C(=O)N(Cc3cccnc3)C2c2cccs2)cnn1-c1ccccc1 (stereo not drawn) 5.21 µM, CCn1c(/C=C/c2c[nH]c3ccccc23)nc2ccccc2c1=O 0.414 µM, O=[N+]([O-])c1ccccc1-c1nc(-c2ccc(Br)o2)no1 1.47 µM, Cc1ccc(NC(=O)/C(C#N)=C/c2ccc(C)o2)cc1 0.329 µM, Cc1ccc(C(=O)COC(=O)c2cccs2)cc1 3.29 µM, Cc1ccc2c(c1)c1ncnc(N3CCC4(CC3)OCCO4)c1n2C 7.36 µM, CCNc1nc(NCC)nc(N/N=C/c2ccc(O)c(O)c2)n1 18.5 µM, CC(=O)OCC(=O)Nc1ccc(N=Nc2ccccc2)cc1 1.31 µM, Cc1cccc(-c2cc3nc(C)cc(C)n3n2)c1 1.85 µM, O=C(NC(=S)Nc1ccc2ncccc2c1)c1ccccc1 6.56 µM, CN(C(=O)c1ccco1)c1nnc(C23CC4CC(CC(C4)C2)C3)s1 8.26 µM
